# Compound activity as filed in PubChem BioAssay.
# Shown are actives, neighbours in structure and some others; about 3.8% of the full set was active somewhere.
# Gli-Sufu antag: blocks Gli-Sufu signaling in a luciferase reporter; Sufu-KO-LIGHT fibroblasts, Gli luciferase reporter luminescence; inhibition, % at 5 µM; 0.74% of 340,000 active; AID 588413;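 active = inhibition above about 55%, limit read from the data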;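 also: 0% = DMSO-treated cells and 100% = wells with medium but no cells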
# Shn3 inh set2: inhibitors of Schnurri-3 3'UTR reporter in osteoblasts; Clone20 osteoblast Shn3 3'UTR firefly luciferase, 24 h; inhibition, % at 12.5 µM; 0.52% of 360,000 active; AID 588674;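 active = mean inhibition of at least 75% with every replicate also reaching 75%; inconclusive = mean inhibition at least 75% but some replicate below; inactive = mean inhibition below 75%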;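 also: 0% = median of neutral control wells and 100% = pilot-screen positive control compound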
# Jurkat NFkB inh: inhibitors of the PMA/ionomycin-induced NF-kB reporter in Jurkat cells; AID 435003; PMA/ionomycin-induced NF-kB luciferase reporter, luminescence; 0.53% of 330,000 active; inhibition, % at 4 µM; in the data active = inhibition above about 50%
# Mdm2 MdmX PPI: inhibitors of human Mdm2/MdmX interaction; O15151+Q00987; SaOS-2 split-luciferase Mdm2/MdmX complementation, luminescence; inhibition, % at 8 µM; 3% of 330,000 active;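 active = inhibition of at least 50% at 8 µM in the primary screen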
# Target sequence (O15151 whole entry, looked up): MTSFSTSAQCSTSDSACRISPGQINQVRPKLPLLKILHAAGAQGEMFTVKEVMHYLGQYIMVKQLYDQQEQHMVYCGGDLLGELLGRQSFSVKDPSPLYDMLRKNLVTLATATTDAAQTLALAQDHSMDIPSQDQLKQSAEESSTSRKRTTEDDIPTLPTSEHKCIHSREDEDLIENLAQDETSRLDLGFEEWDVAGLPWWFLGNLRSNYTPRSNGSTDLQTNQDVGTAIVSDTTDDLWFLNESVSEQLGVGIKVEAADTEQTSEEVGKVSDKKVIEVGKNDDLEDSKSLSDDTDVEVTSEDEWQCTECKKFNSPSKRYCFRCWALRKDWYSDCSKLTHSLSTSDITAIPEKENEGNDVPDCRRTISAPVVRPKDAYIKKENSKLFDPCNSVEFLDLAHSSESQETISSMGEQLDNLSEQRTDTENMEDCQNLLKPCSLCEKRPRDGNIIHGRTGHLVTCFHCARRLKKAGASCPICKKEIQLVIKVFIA
# Target sequence (Q00987 whole entry, looked up): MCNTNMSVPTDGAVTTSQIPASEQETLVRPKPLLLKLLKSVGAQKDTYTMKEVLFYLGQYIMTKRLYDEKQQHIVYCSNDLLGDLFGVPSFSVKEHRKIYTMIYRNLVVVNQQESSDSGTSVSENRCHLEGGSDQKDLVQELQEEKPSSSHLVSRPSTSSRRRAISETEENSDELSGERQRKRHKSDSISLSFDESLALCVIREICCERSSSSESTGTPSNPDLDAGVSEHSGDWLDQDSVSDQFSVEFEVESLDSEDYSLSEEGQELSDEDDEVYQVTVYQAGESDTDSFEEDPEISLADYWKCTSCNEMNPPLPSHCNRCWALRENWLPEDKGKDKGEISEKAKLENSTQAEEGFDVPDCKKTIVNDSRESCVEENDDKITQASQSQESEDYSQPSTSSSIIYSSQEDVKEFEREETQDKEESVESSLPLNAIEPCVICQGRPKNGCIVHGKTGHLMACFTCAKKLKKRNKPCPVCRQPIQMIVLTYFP
# 697 NFkB inh: lowers PMA/ionomycin-induced NF-kB signal in 697 B cells | 697 B-cell NF-kB luciferase reporter, 16 h | inhibition, % at 4 µM | 0.33% of 330,000 active; in the data active = inhibition above about 35%
# Gli-Sufu confirm: Gli-SUFU antagonism confirmation, single concentration; shares compounds with Gli-Sufu antag; Sufu-KO-LIGHT cells, Gli luciferase reporter, luminescence; 40% of 2,500 active; inhibition, % at 5 µM;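 active = mean inhibition at 5 µM reaching about 45%, limit read from the data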;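 also: plate controls were DMSO-treated cells for no effect and wells lacking cells for full effect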
# SufuKO cytotox: cytotoxic in Gli-SUFU antagonist counter-screen. shares compounds with Gli-Sufu antag. cytotoxicity, % at 5 µM. Sufu-KO-LIGHT cells cytotoxicity, ATP luminescence. 32% of 2,500 active;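 active = mean cytotoxicity at 5 µM above about 25%, limit read from the data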;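 also: cells exposed to compound overnight for roughly 16 to 18 hours; plate controls were DMSO wells with cells for no effect and medium without cells for full effect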
# Wnt3a counter: counter-screen for Gli-SUFU antagonists: Wnt3a reporter inhibition | shares compounds with Gli-Sufu antag | Wnt-LIGHT cells, Wnt3a-driven luciferase reporter, luminescence | inhibition, % at 6.25 µM | 20% of 2,500 active;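 active = mean inhibition above about 25%, limit read from the data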
# The depositor's hits bear a star; ? = inconclusive; . = no result shown.
SMILES,Gli-Sufu antag,Shn3 inh set2,Jurkat NFkB inh,Mdm2 MdmX PPI,697 NFkB inh,Gli-Sufu confirm,SufuKO cytotox,Wnt3a counter
CC1(C)CC(=O)C=C(c2ccc(COC(=O)c3cccc(C(F)(F)F)c3)cc2)C1=O,.,29.7,.,.,.,.,.,.
CCOC(=O)c1nn(-c2ccc(F)cc2)cc1O,4.3,-28.6,-21.2,13.0,11.8,.,.,.
CS(=O)(=O)N1CCC(C(=O)Nc2ccc(C(F)(F)F)cc2)CC1,-3.8,5.3,-11.4,-4.1,6.7,.,.,.
C=CCNC1=C(Cl)C(=O)c2ccccc2C1=O,55.7*,5.4,-12.5,25.2,-19.2,30.2,5.2,78.7*
CCc1[nH]nc2c1C(c1ccsc1)C(C#N)=C(N)O2 (stereo not given),-80.1,-11.2,-7.7,30.7,34.6,.,.,.
CC(C)NC(=O)C1CCN(C(=O)c2cc3sccc3n2Cc2ccc(F)cc2)CC1,60.5*,?,-0.6,35.3,-15.6,40.0,10.9,7.7
CCCc1nnc(NC(=O)CCC(=O)NCc2ccccc2Cl)s1,55.0*,-17.8,1.8,9.6,-10.2,9.4,14.6,-13.7
O=C(NCCc1cccc(Cl)c1)c1ccc(OC2CCN(Cc3ccccn3)CC2)cc1,52.3,12.8,20.1,42.3,-93.0,49.9*,15.1,9.5
COc1ccc(C(=O)N/N=C/c2ccc(OC)c(COc3c(F)c(F)cc(F)c3F)c2)cc1,8.0,7.0,3.3,21.6,-4.3,.,.,.
O=C1NC(Cc2ccccc2)c2nc3ccc(Cl)cc3c(=O)n2-c2ccccc21 (stereo not given),.,.,8.3,-20.1,-2.6,.,.,.
CC(C)=CC(=O)Nc1nc2ccc([N+](=O)[O-])cc2s1,-20.8,-55.0,.,.,.,.,.,.
COc1ccc(NS(=O)(=O)c2ccc(NC(=O)c3ccc(CN4CCOCC4)cc3)cc2)cc1,57.4*,49.5,27.8,-4.4,-52.2,28.3,13.3,3.0
CCOC(=O)C1CCCN(C(=O)CCn2nc(-c3ccccc3)ccc2=O)C1 (stereo not given),56.3*,20.2,-3.9,10.4,-3.4,26.0,14.8,-7.2
O=C(Nc1ccccc1O)c1csc2c1CCCC2,7.7,-118.5,-52.3,-74.9,-39.9,.,.,.
NC(=O)CN1C(=O)C(O)(CC(=O)/C=C\c2ccc3c(c2)OCO3)c2ccccc21 (stereo not given),-7.0,-11.9,7.4,5.8,-7.6,.,.,.
CCCCCCC(=O)Oc1cccc(C2=CC(=O)CC(C)(C)C2=O)c1,.,12.8,.,.,.,.,.,.
Cc1nc([N+](=O)[O-])c(SCC(N)=O)n1Cc1ccccc1,-10.9,-7.4,-11.9,-5.5,3.9,.,.,.
COc1cc(NC(c2ccccc2)c2ccccc2)cc(OC)c1OC,50.9,24.1,-13.0,9.0,14.1,22.9,15.0,8.9
COc1ccc(NC(=O)CSc2nc3ccccc3c(=O)[nH]2)cc1S(N)(=O)=O,57.2*,-0.2,1.7,2.6,-1.9,2.3,-9.1,-16.1
CCCn1nnnc1NCc1ccc(C(C)C)cc1,22.4,20.5,-0.4,5.5,0.0,.,.,.
CCOC(=O)/C(=N\Nc1cc(Cl)ccc1Cl)N1CCN(CC)CC1,13.8,-23.6,-3.3,17.1,-6.9,.,.,.
CC(=O)c1ccc(N2CCN(C(=O)CCS(=O)(=O)c3ccc4c(c3)NC(=O)CS4)CC2)cc1,2.9,5.9,1.4,-1.4,1.6,.,.,.
Cn1nc(C(F)(F)F)c(-c2ccc(F)cc2)c1NC(=O)c1ccco1,-4.8,.,10.0,15.5,8.6,.,.,.
O=C(c1ccc(F)cc1)N1CCN(C2CCCCC2)CC1,57.7*,17.6,1.2,-3.2,-7.4,24.2,16.4,-16.8
Cc1cccc(C)c1NC1=C(Cl)C(=O)OC1OC(C)C (stereo not given),52.0,4.9,-1.9,18.3,-6.9,18.6,-5.7,11.1
SMILES,Gli-Sufu antag,Shn3 inh set2,Jurkat NFkB inh,Mdm2 MdmX PPI,697 NFkB inh,Gli-Sufu confirm,SufuKO cytotox,Wnt3a counter
CCn1cnc2cc(NS(=O)(=O)c3ccc(OC)c(OC)c3)ccc21,1.1,-45.0,-6.8,-0.5,2.0,.,.,.
S=c1[nH]nc(CSCCOc2ccc(Cl)cc2Cl)o1,55.0,-10.6,-15.7,-18.4,-48.9,14.8,6.7,-27.6
CCN(CC)CCN1C(=O)C2C(C(=O)Nc3cc(C)cc(C)c3)C3C=CC2(O3)C1C(=O)NC1CCCCC1 (stereo not given),64.3*,-15.5,18.3,-8.3,-2.6,11.7,0.9,-5.8
CSc1ccc(CN2CCC(C)(Oc3ccccc3F)C2)cc1 (stereo not given),.,-15.0,.,.,.,.,.,.
CC(C)(C)NC(=O)CN(C(=O)CCC(=O)Nc1nccs1)c1cccc(C(F)(F)F)c1,54.7,5.0,8.7,29.2,1.2,26.8,15.6,-17.1
CN(C)c1ccc(/C=C/c2c([N+](=O)[O-])c(=O)n(C)c(=O)n2C)cc1,-1.7,-22.9,-19.6,-11.1,13.9,.,.,.
COc1ccc(Nc2c3c(nc4ccccc24)CCCC3)cc1OC,23.7,3.6,-6.8,25.1,-58.8,.,.,.
CCc1nnc(NC(=O)C(C)C)s1,92.6*,-9.5,0.9,-6.5,2.8,10.6,-13.6,4.8
O=C(N/N=C/c1cc(Cl)ccc1O)C(=O)Nc1ccccc1OC(F)(F)C(F)F,55.0*,88.3*,.,.,.,64.3*,46.4*,64.3*
CC(C)CC(=O)NC(NCC1CCCO1)C(Cl)(Cl)Cl (stereo not given),88.3*,4.9,-16.8,-0.2,9.6,8.2,9.2,-10.5
CC1=CC(C)(C(Cl)(Cl)Cl)C(C)=CC1=NO (stereo not given),.,17.7,.,.,.,.,.,.
OCCC1CN(CCCn2cccn2)CCN1C1CCCCC1 (stereo not given),0.9,-15.3,.,.,.,.,.,.
CS(=O)(=O)c1ccc(C(=O)OCC(=O)NC23CC4CC(CC(C4)C2)C3)cc1[N+](=O)[O-],-2.2,67.5,-5.6,49.3,9.8,.,.,.
CC(=O)Nc1ccc(NC(=O)C2CC(=O)Nc3nc4ccccc4n32)cc1 (stereo not given),-0.4,12.4,8.4,-6.0,-19.8,.,.,.
O=C(N/N=C/c1ccncc1)C12CC3CC(CC(C3)C1)C2,57.6*,5.4,-2.1,-23.2,7.0,20.8,6.0,-18.4
Cc1ccccc1COC(=O)CNC(=O)c1sc2ccccc2c1Cl,65.0*,-0.8,3.9,5.7,6.9,20.6,10.2,-0.5
Cc1ccccc1CN1CCc2cc([N+](=O)[O-])ccc21,19.2,35.0,16.0,33.8,3.3,.,.,.
c1csc(CCNc2ncnc3sc4c(c23)CCC4)c1,55.6*,88.1*,30.5,35.7,-11.8,59.6*,29.6*,1.2
O=C(CN(C(=O)CCC(=O)Nc1nccs1)c1cccc(C(F)(F)F)c1)NCC1CCCO1 (stereo not given),55.7*,-2.7,-2.6,-11.2,5.3,17.0,25.7*,-25.6
